Measurements as given in PubChem BioAssay (EPA / NIEHS).
Activity calls are given as the source filed them. The calls were made as follows: active = hit-call score of the fitted dose curve at least 0.9, where 1 is the maximum; inactive = score below 0.9.

Experiments:
[1] = ATG_GRE_CIS: Attagene CIS-FACTORIAL HepG2 Assay for human Glucocorticoid Response Elements (GRE) (AID 2282947); settings: HepG2 GRE cis-reporter, Attagene multiplex mRNA; actives raise or lower the signal
Method in brief: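 HepG2, transient cis-reporter transfection, 24 h. Reporter mRNA: RT-PCR then CE, fluorescence. Fit both directions vs DMSO.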

[2] = ATG_ISRE_CIS: Attagene CIS-FACTORIAL HepG2 Assay for human Interferon Regulatory Factor 1 (IRF1) binding to an Interferon-Stimulated Response Element (ISRE) (AID 2282948); settings: HepG2 ISRE cis-reporter (Attagene), mRNA transcription readout; actives raise or lower the signal
Method in brief: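 Read-out: fluorescent RT-PCR products resolved by capillary electrophoresis, reporting endogenous transcription factor activity via ISRE-driven reporter mRNA in transfected HepG2 cells dosed for 24 h; gain or loss fitted relative to DMSO.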

[3] = ATG_M_32_CIS: Attagene CIS-FACTORIAL HepG2 Assay for M32 Transcription Factor (Internal Marker) (AID 2282949); settings: HepG2 Attagene cis-factorial M32 reporter, mRNA; actives raise or lower the signal;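 also: background control marker of the multiplexed CIS panel rather than a real target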
Method in brief: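 Transient MRTU transfection of HepG2; 24 h compound treatment; TriZol RNA, oligo(dT) RT, reporter PCR, 6-FAM primer extension, HpaI cut, CE. Gain/loss of signal vs DMSO.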

[4] = ATG_M_06_CIS: Attagene CIS-FACTORIAL HepG2 Assay for M06 Transcription Factor (Internal Marker) (AID 2282950); settings: HepG2 Attagene CIS-FACTORIAL M06 internal marker reporter; actives raise or lower the signal
Method in brief: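 Terse: HepG2, transient MRTU transfection (FuGene 6), 24 h dosing; total RNA, oligo(dT) RT, PCR, FAM label, HpaI cut, capillary electrophoresis; bidirectional fit vs DMSO baseline; background-control endpoint.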

[5] = molecular target: Hypoxia-inducible factor 1-alpha (Homo sapiens) (UniProt Q16665); test: ATG_HIF1a_CIS: Attagene CIS-FACTORIAL HepG2 Assay for human Hypoxia Inducible Factor 1 (HIF1A) (AID 2282951); settings: HepG2 Attagene cis-factorial HIF1a reporter transcription; actives raise or lower the signal
Hypoxia-inducible factor 1-alpha (Homo sapiens), sequence (Q16665 whole entry, looked up): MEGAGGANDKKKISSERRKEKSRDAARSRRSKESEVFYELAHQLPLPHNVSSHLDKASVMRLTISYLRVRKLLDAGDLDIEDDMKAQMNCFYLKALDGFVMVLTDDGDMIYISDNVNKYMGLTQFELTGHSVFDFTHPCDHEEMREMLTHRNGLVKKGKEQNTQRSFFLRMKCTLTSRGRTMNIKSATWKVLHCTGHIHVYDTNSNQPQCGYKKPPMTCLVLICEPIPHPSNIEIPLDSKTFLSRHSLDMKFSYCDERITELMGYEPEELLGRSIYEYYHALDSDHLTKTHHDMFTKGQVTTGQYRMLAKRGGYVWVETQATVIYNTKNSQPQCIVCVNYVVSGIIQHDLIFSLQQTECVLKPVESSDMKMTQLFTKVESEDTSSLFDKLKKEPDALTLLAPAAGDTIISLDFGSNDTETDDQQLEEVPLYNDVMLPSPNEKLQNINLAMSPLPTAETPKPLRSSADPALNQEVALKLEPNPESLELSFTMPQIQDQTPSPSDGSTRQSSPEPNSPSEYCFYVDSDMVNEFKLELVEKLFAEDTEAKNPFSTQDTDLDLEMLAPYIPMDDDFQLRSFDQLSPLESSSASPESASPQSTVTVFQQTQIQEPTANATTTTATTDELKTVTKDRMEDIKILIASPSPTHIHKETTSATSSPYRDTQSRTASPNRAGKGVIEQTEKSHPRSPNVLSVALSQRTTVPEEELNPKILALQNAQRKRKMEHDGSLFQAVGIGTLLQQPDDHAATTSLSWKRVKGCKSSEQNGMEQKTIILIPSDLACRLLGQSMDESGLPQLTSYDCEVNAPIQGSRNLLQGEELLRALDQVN
Method in brief: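 After 24 h chemical exposure of reporter-transfected HepG2 cells, reporter cDNA was PCR-amplified, labelled by 6-FAM primer extension (2 min 95 C, 20 s 68 C, 10 min 72 C), HpaI-cut (2 h, 37 C) and analysed by CE.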

[6] = molecular target: Hepatocyte nuclear factor 6 (Homo sapiens) (UniProt Q9UBC0); test: ATG_HNF6_CIS: Attagene CIS-FACTORIAL HepG2 Assay for human Hepatocyte Nuclear Factor 6 (HNF6) (AID 2282952); settings: HepG2 Attagene cis-factorial HNF6 reporter transcription; actives raise or lower the signal
Hepatocyte nuclear factor 6 (Homo sapiens), sequence (Q9UBC0 whole entry, looked up, the tested form may be a part): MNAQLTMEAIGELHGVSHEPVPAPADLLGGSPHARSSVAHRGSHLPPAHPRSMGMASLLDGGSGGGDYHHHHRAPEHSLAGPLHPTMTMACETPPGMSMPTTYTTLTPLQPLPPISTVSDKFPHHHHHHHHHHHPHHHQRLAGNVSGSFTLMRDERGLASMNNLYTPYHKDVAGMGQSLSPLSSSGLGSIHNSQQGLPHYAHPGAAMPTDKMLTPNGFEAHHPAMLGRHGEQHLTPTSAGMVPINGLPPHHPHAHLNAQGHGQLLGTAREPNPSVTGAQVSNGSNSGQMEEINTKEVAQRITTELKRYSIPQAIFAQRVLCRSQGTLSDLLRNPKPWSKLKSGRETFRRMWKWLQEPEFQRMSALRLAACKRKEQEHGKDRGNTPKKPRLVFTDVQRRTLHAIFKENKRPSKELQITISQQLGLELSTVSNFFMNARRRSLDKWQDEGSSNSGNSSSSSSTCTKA
Method in brief: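 Twenty-four-hour chemical treatment of reporter-transfected HepG2 cells precedes RNA isolation, DNase-treated reverse transcription and PCR of reporter sequences. Labelled fragments are sized by capillary electrophoresis and fitted bidirectionally versus DMSO.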

[7] = molecular target: Heat shock factor protein 1 (Homo sapiens) (UniProt Q00613); test: ATG_HSE_CIS: Attagene CIS-FACTORIAL HepG2 Assay for human Heat Shock Transcription Factor 1 (HSE) (AID 2282953); settings: HepG2 HSE cis-reporter, Attagene RNA transcription; actives raise or lower the signal
Heat shock factor protein 1 (Homo sapiens), sequence (Q00613 whole entry, looked up, the tested form may be a part): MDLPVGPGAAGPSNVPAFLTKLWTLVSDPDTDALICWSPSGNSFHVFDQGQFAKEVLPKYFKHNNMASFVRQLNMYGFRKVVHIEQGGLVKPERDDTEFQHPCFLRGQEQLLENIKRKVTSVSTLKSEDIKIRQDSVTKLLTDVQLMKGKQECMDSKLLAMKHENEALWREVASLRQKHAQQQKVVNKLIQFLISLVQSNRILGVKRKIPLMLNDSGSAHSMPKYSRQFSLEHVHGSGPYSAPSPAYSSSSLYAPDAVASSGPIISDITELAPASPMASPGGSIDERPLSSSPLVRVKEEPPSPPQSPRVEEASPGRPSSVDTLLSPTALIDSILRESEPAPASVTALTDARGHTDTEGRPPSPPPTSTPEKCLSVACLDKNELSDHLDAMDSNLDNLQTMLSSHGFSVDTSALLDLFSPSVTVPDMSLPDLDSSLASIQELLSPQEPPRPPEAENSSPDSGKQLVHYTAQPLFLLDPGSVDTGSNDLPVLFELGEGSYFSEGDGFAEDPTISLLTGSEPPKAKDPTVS
Method in brief: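 Read-out: fluorescence of reporter-specific RT-PCR fragments separated by capillary electrophoresis. HepG2 carrying transfected cis-element reporter units; 24 h dosing; activity fitted in both directions relative to DMSO baseline.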

[8] = ATG_MRE_CIS: Attagene CIS-FACTORIAL HepG2 Assay for human Metal Responsive Element (MRE) (AID 2282954); settings: HepG2 MRE cis-reporter transcription, Attagene multiplex; actives raise or lower the signal
Method in brief: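 Readout: capillary electrophoresis of 6-FAM-labelled, HpaI-digested RT-PCR reporter products. System: HepG2 cells carrying transient multiplexed cis reporters, dosed 24 h. Analysis: bidirectional fit, DMSO baseline.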

[9] = ATG_PBREM_CIS: Attagene CIS-FACTORIAL HepG2 Assay for human Phenobarbital-responsive Enhancer Module (PBREM) (AID 2282955); settings: HepG2 PBREM cis-reporter, Attagene multiplexed transcription; actives raise or lower the signal
Method in brief: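 Measures endogenous factor action on a phenobarbital-responsive enhancer module. HepG2 transiently carrying cis reporters, 24 h treatment, mRNA read-out by RT-PCR plus capillary electrophoresis.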

[10] = molecular target: Paired box protein Pax-6 (Homo sapiens) (UniProt P26367); test: ATG_Pax6_CIS: Attagene CIS-FACTORIAL HepG2 Assay for human Paired Box 6 (PAX6) (AID 2282956); settings: HepG2 CIS-FACTORIAL PAX6 reporter transcription, RNA readout; actives raise or lower the signal
Paired box protein Pax-6 (Homo sapiens), sequence (P26367 whole entry, looked up): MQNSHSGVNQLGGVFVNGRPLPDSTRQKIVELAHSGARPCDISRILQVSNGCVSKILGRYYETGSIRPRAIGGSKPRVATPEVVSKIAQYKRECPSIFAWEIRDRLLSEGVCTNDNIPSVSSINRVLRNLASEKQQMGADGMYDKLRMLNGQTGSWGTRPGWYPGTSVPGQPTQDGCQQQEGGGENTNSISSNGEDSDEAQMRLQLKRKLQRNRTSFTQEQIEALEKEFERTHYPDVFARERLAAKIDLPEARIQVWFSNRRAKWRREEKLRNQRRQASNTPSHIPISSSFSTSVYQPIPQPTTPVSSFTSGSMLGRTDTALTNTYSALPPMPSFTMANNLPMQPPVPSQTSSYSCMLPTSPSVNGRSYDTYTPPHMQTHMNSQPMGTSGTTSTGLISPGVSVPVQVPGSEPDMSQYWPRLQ
Method in brief: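 Readout: reporter transcript fluorescence after RT-PCR and capillary electrophoresis. Cells: HepG2, transiently transfected with cis-regulated MRTUs. Exposure 24 h. Gain or loss of signal fitted bidirectionally relative to DMSO.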

[11] = ATG_PXRE_CIS: Attagene CIS-FACTORIAL HepG2 Assay for human Pregnane X Receptor Element (PXRE) (AID 2282957); settings: HepG2 Attagene CIS-FACTORIAL PXRE reporter, mRNA; actives raise or lower the signal
Method in brief: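 Bidirectional activity, baselined to DMSO, derived from reporter mRNA fluorescence (RT-PCR plus capillary electrophoresis) in HepG2 cells bearing cis-promoter reporter units, 24 h exposure.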

[12] = ATG_PPRE_CIS: Attagene CIS-FACTORIAL HepG2 Assay for human Peroxisome Proliferator-activated Response Element (PPRE) (AID 2282958); settings: HepG2 PPRE cis-element reporter, Attagene transcription factor profiling; actives raise or lower the signal
Method in brief: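 PPRE activity in HepG2: transient cis-reporter transfection, 24 h compound incubation, reporter mRNA by RT-PCR and CE fluorescence; gain/loss fitted against DMSO.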

[13] = ATG_RORE_CIS: Attagene CIS-FACTORIAL HepG2 Assay for human RAR-related Orphan Receptor Element (RORE) (AID 2282959); settings: HepG2 Attagene cis-factorial RORE reporter, mRNA; actives raise or lower the signal
Method in brief: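 A 24-hour exposure of transfected HepG2 hepatoma cells precedes RNA isolation and reporter RT-PCR. Labeled products are digested with HpaI and resolved by capillary electrophoresis, with gain or loss of signal scored relative to DMSO.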

[14] = ATG_Sox_CIS: Attagene CIS-FACTORIAL HepG2 Assay for human SRY-box transcription factor (SOX) (AID 2282960); settings: HepG2 Attagene cis-factorial SOX reporter, mRNA; actives raise or lower the signal
Method in brief: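 HepG2, cis reporter units, 24 h exposure. Reporter mRNA: RT-PCR → FAM labelling → HpaI → CE fluorescence. Bidirectional fit vs DMSO.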

[15] = molecular target: Transcription factor Sp1 (Homo sapiens) (UniProt P08047); test: ATG_Sp1_CIS: Attagene CIS-FACTORIAL HepG2 Assay for human Specificity Protein 1 (Sp1) (AID 2282961); settings: HepG2 Sp1 cis-reporter transcription, actives raise or lower the signal
Transcription factor Sp1 (Homo sapiens), sequence (P08047 whole entry, looked up, the tested form may be a part): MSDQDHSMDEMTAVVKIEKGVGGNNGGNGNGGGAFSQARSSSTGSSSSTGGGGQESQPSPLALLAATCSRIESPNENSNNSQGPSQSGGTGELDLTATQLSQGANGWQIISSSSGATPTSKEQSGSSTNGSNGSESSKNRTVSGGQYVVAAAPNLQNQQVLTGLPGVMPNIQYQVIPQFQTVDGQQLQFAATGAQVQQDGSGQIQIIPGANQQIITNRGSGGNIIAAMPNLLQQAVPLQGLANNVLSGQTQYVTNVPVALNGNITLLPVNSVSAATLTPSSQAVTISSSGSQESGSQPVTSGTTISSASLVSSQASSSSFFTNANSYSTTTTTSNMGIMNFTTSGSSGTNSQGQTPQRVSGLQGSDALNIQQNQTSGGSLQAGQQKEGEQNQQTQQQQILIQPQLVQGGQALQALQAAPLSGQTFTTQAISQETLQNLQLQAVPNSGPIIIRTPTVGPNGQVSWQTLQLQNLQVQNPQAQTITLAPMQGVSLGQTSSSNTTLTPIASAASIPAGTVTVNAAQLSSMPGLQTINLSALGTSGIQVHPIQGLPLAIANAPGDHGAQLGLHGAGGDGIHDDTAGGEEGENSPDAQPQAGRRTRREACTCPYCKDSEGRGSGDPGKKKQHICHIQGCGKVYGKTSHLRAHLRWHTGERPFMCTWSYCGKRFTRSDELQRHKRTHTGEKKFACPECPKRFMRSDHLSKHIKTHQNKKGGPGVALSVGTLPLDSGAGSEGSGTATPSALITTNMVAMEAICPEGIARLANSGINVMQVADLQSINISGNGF
Method in brief: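 Liver-derived HepG2 cells, cis-element reporter library, 24 h treatment; RNA isolated, cDNA amplified with reporter-specific primers, FAM-labeled fragments sized on capillary analyzer. DMSO baseline, bidirectional curve fit.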

[16] = ATG_SREBP_CIS: Attagene CIS-FACTORIAL HepG2 Assay for human Sterol Regulatory Element Binding (SREBP) (AID 2282962); settings: HepG2 Attagene cis-factorial SREBP reporter, mRNA; actives raise or lower the signal
Method in brief: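 Readout: fluorescent reporter-transcript peaks resolved by capillary electrophoresis after RT-PCR. Cells were human HepG2 carrying transfected cis-promoter reporter constructs, dosed for 24 h. Gain or loss of signal was fitted against DMSO controls.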

[17] = ATG_TA_CIS: Attagene CIS-FACTORIAL HepG2 Assay for human TA Basal Promoter (AID 2282964); settings: HepG2 Attagene CIS-factorial TA basal promoter reporter; actives raise or lower the signal
Method in brief: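 Transfected HepG2, 24 h compound exposure; RNA → RT-PCR → FAM primer extension → HpaI cut → CE fluorescence. Gain/loss-of-signal fitted against DMSO negative control. Background-control readout.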

[18] = ATG_TCF_b_cat_CIS: Attagene CIS-FACTORIAL HepG2 Assay for human T-Cell-Factor with beta-catenin (TCF/b-cat) (AID 2282965); settings: HepG2 TCF/beta-catenin cis-reporter transcription, actives raise or lower the signal
Method in brief: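 In this cis-format system, transfected HepG2 cells report endogenous transcription factor activity. Readout after 24 h exposure is reporter transcript abundance from RT-PCR and capillary electrophoresis, analysed for gain or loss of signal versus DMSO.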

[19] = molecular target: Signal transducer and activator of transcription 3 (Homo sapiens) (UniProt P40763); test: ATG_STAT3_CIS: Attagene CIS-FACTORIAL HepG2 Assay for human Signal Transducer and Activator of Transcription 3 (STAT3) (AID 2282963); settings: HepG2, Attagene cis-factorial STAT3 reporter transcription; actives raise or lower the signal
Signal transducer and activator of transcription 3 (Homo sapiens), sequence (P40763 whole entry, looked up): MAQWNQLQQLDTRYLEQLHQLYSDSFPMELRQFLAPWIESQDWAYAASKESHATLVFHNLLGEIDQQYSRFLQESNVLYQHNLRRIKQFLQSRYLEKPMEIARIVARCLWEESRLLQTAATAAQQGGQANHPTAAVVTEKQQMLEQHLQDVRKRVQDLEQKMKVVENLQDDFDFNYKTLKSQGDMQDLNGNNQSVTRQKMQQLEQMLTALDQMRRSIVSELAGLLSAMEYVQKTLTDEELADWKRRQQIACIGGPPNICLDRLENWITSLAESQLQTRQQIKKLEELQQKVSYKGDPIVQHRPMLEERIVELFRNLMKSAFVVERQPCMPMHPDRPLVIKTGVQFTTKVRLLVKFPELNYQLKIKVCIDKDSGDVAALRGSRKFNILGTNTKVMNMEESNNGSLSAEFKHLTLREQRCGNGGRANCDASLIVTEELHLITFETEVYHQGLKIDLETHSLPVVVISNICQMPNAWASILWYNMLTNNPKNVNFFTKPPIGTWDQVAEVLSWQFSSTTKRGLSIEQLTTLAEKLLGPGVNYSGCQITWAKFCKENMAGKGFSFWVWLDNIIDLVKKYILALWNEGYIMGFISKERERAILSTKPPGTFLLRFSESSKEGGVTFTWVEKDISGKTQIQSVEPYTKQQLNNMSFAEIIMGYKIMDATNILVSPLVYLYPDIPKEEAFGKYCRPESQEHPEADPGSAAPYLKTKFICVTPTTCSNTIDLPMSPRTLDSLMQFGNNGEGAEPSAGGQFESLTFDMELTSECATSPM
Method in brief: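 Uses human liver HepG2 transiently carrying cis-regulated reporter transcription units. Following 24 h dosing, reporter mRNA induction was detected by RT-PCR and capillary electrophoresis, analysed bidirectionally versus DMSO.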

[20] = molecular target: Bile acid receptor (Homo sapiens) (UniProt Q96RI1); test: ATG_IR1_CIS: Attagene CIS-FACTORIAL HepG2 Assay for human Nuclear Receptor Subfamily 1 Group H Member 4 (NR1H4), IR1 submotif (AID 2282946); settings: IR1 reporter transcription, actives raise or lower the signal
Bile acid receptor (Homo sapiens), sequence (Q96RI1 whole entry, looked up): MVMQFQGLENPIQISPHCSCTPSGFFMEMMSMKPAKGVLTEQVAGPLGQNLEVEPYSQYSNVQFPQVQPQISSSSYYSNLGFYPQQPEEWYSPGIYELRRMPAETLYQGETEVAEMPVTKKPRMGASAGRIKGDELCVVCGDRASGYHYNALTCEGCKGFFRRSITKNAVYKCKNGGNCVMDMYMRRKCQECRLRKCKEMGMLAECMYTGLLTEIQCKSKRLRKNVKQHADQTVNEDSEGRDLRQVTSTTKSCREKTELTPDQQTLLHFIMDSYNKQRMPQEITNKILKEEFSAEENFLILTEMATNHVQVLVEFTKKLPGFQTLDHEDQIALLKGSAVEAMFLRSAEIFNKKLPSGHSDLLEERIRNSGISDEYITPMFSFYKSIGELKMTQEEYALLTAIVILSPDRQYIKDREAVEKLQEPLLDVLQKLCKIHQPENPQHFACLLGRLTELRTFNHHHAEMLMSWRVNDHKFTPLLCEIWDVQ
Method in brief: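 Readout: reporter transcript levels by RT-PCR with fluorescent capillary electrophoresis, from HepG2 cells transiently transfected with multiplexed cis-regulated reporters and dosed 24 h. Gain- or loss-of-signal fitted versus DMSO negative control.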

Measured: AC50

CN1C(=O)c2ccccc2C1=O
not listed: [19] | [20]
inactive: all other assays above

CCOCCOCCOCC
not listed: [18] | [20]
inactive: all other assays above

CCC1(C)NC(=O)NC1=O (stereo not given)
not listed: [1] | [2] | [6] | [7] | [8] | [9] | [12] | [13]
inactive: all other assays above

CC(Oc1cc(Cl)ccc1Cl)C(=O)O (stereo not given)
active: [11] 82.1 µM | [12] 100 µM
not listed: [19] | [20]
inactive: all other assays above

C=CCCCCCCCCCC
not listed: [20]
inactive: all other assays above

CCO/C=C1\N=C(c2ccccc2)OC1=O
active: [11] 63.8 µM
not listed: [20]
inactive: all other assays above

CCOc1ccc(N=Nc2ccc(C=Cc3ccc(N=Nc4ccc(OCC)cc4)cc3S(=O)(=O)O)c(S(=O)(=O)O)c2)cc1
active: [11] 39.9 µM
not listed: [13] | [20]
inactive: all other assays above

CN(C)c1cccc(O)c1
active: [11] 6.77 µM
not listed: [13] | [20]
inactive: all other assays above

COc1ccc(CCO)cc1
active: [1] 183 µM | [19] 179 µM
not listed: [13] | [20]
inactive: all other assays above

Cc1ccc2c(c1)C(=O)OC2=O
not listed: [13] | [18] | [20]
inactive: all other assays above

COc1ccc(N=Nc2cc(C)c(N=Nc3ccc(S(=O)(=O)O)cc3)cc2OC)cc1
active: [7] 100 µM | [10] 100 µM | [11] 23.1 µM | [13] 8.45 µM | [15] 175 µM | [16] 162 µM | [19] 162 µM
not listed: [8] | [12] | [20]
inactive: all other assays above

OC[C@H]1O[C@@H]2O[C@H]3[C@H](O)[C@@H](O)[C@@H](O[C@H]4[C@H](O)[C@@H](O)[C@@H](O[C@H]5[C@H](O)[C@@H](O)[C@@H](O[C@H]6[C@H](O)[C@@H](O)[C@@H](O[C@H]7[C@H](O)[C@@H](O)[C@@H](O[C@H]8[C@H](O)[C@@H](O)[C@@H](O[C@H]9[C@H](O)[C@@H](O)[C@@H](O[C@H]1[C@H](O)[C@H]2O)O[C@@H]9CO)O[C@@H]8CO)O[C@@H]7CO)O[C@@H]6CO)O[C@@H]5CO)O[C@@H]4CO)O[C@@H]3CO
not listed: [11] | [12] | [20]
inactive: all other assays above

OCC#CCO
not listed: [9] | [12] | [13] | [20]
inactive: all other assays above

CCCCSCCCC
not listed: [12] | [20]
inactive: all other assays above

C=C(C)[C@@H]1CC=C(C)C(=O)C1
active: [11] 25.5 µM
not listed: [9] | [12] | [20]
inactive: all other assays above
